KCNH2 3.1 inh: KCNH2 3.1 (human) potassium channel inhibition; U2OS KCNH2 3.1, thallium flux FluxOr; active compounds read low; actives 0.95% (n = 340,000); activity change, % (tested at about 1.8 µM);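 active means maximum activity change below -70%; inconclusive means maximum activity change from -70% to -50%; inactive means maximum activity change above -50%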;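 further: thallium influx rate constant from kinetic fluorescence after stimulation buffer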
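Measured as rate of thallium-driven FluxOr signal in transduced U2OS cells carrying the 3.1 channel, read kinetically for 2 min upon stimulation; values are rate constants scaled to DMSO control wells.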
Tb PFK block: blocks T. brucei phosphofructokinase; T. brucei PFK, ADP-Glo luminescence; Potency, µM (doses to about 57.5 µM), most hits filed as inhibitors; actives 0.17% (n = 330,000); AID 485367; O15648; active means well fitted inhibition curve with a large enough effect; inconclusive means small, poorly fitted or top-dose-only effect, or effect the other way; further: nearly all actives have a fitted effect of over 60% in size
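1.25 nM PFK with 0.5 mM F6P and 0.1 mM ATP in 0.1 M TEA pH 8.0, 5 mM MgCl2, incubated 45 min at room temperature; ADP measured by ADP-Glo luminescence; compounds titrated up to 57 uM.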
KCNH2 WT inh: KCNH2 (human, wildtype) channel inhibition | Q12809 | U2OS, BacMam KCNH2, thallium flux FluxOr; active compounds read low | activity change, % at 1.84 µM | actives 0.37% (n = 340,000);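 active means maximum activity change below -70%; inconclusive means maximum activity change between -70% and -50%; inactive means maximum activity change above -50%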
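U2OS cells were transduced with wild-type KCNH2 virus (2.03 x 10^8 / mL) for 4 h at room temperature, then cultured overnight at 37 C. Thallium flux was read with FluxOr dye. Rate constants were normalized to DMSO controls.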
PTAP TSG101 blk: blocks PTAP/TSG101 interaction to inhibit HIV-1 budding; Q99816; 340,000 tested, under 10 active; Fluorescence polarization, FITC-PTAP peptide / Tsg101 binding; AID 493005; Potency, µM (highest dose often 115 µM), actives largely listed as inhibitors; active means well fitted inhibition curve with a large enough effect in the main read-out, with a control signal flat, not every such curve was filed as active; inconclusive means small, poorly fitted or top-dose-only effect, or effect the other way, or a change in a side signal; inactive means no such curve, though single readings can be large or run the other way
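Compounds were pin-transferred onto Tsg101 binding domain (10 uM final) in HEPES pH 7.5 buffer, then FITC-PTAP peptide was added at 50 nM final. After 20 min at RT, polarization reported peptide displacement across a qHTS concentration series.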
Each line names hits and unclear results; the compound was inactive in the other large screens. Compounds with a hit are over-represented: about 1.2% of the library has one in this group of screens.

Cc1ccccc1CN1CCc2c(OCC(=O)N3CCCc4ccccc43)cccc2C1=O	KCNH2 WT inh -123
O=C(CSc1cccc[n+]1[O-])Nc1c(Br)cc([N+](=O)[O-])cc1Br	KCNH2 3.1 inh -133
Cn1c(N)c(C(=O)COC(=O)c2ccccc2C(F)(F)F)c(=O)n(C)c1=O	KCNH2 3.1 inh -92.5
COc1ccccc1C/C(N)=N/OC(=O)c1ccco1	none
CN(C)C(CNC(=O)c1ccccc1OCc1ccc(Cl)cc1)c1ccco1 (stereo not drawn)	none
COc1ccc(COC(=O)CCc2c[nH]c3ccccc23)cc1F	none (no result: Tb PFK block)
CCOc1ccc(NC(=O)CN2CCN(CC(=O)Nc3ccc(C(=O)OC)cc3)CC2)cc1	KCNH2 3.1 inh -83, KCNH2 WT inh inconclusive
CC(NC(=O)COc1ccc(-c2nnco2)cc1)c1ccc(Cl)cc1Cl (stereo not drawn)	none
O=C(OCc1cn([C@H]2C[C@H](c3ccc(Cl)cc3)N(C(=O)C3CCCCC3)C[C@@H]2O)nn1)c1ccccc1	KCNH2 3.1 inh -81.8 (no result: Tb PFK block, PTAP TSG101 blk)
CC1CCN(S(=O)(=O)c2ccc3c(c2)c(=O)c(C(=O)N2CCCCC2)cn3C)CC1	none
Cc1cc(Br)c(NC(=O)CN2CCCC2)c(Br)c1	none
O=C(Nc1ccc(S(=O)(=O)N2CCCC2)cc1)C1CCN(S(=O)(=O)c2ccc(F)cc2)CC1	KCNH2 3.1 inh -105.5
CSc1ncccc1C(=O)Nc1ccc(S(=O)(=O)N2CCCC2)cc1	none
COC(=O)c1ccccc1NS(=O)(=O)c1c(C)noc1C	KCNH2 3.1 inh -109.0
CCCCCCCC(=O)Nc1cc(C(=O)NCCC)ccc1N1CCC2(CC1)CC(c1ccccc1)=NO2	KCNH2 3.1 inh -90, KCNH2 WT inh -113
COc1ccc(-c2cc(C(F)(F)F)nc(SCC(=O)NCc3ccco3)n2)cc1OC	none
CCN(CC)C(=O)c1[nH]cnc1C(=O)Nc1ccc(Cl)cc1	none
CCN1C(=O)C(CC(=O)Nc2ccc(OC)cc2)N(CCCN2CCN(c3ccc(F)cc3)CC2)C1=S (stereo not drawn)	KCNH2 3.1 inh -83, KCNH2 WT inh -76
CCCNC(=O)c1ccc(N2CCC3(CC2)CC(c2cccc(Br)c2)=NO3)c(NC(=O)c2cccc(OC)c2)c1	KCNH2 3.1 inh -72
Cn1c(SCC(=O)Nc2ccccc2[N+](=O)[O-])nnc1C(F)(F)F	none
CN(CCOc1ccc(Br)cc1)CC(O)COc1ccc(C#N)cc1 (stereo not drawn)	KCNH2 3.1 inh -119.6, KCNH2 WT inh -113.0
COc1ccc(-c2nnn(CC(=O)N3CCOCC3)n2)cc1	none (no result: PTAP TSG101 blk)
COc1cc(NC(=O)c2ccc3c(SCC(=O)O)c4c(nc3c2)CCCC4)cc(OC)c1OC	KCNH2 3.1 inh -77 (no result: KCNH2 WT inh)
CCCn1ncc(CN2CCC(n3nccc3NC(=O)c3ccccc3OC)CC2)c1C	KCNH2 3.1 inh -95, KCNH2 WT inh inconclusive
CN(C)S(=O)(=O)N1CCCC(C(=O)c2ccc(C(F)(F)F)cc2)C1 (stereo not drawn)	none
CCCCCCN1C2=NCCCN2c2ccccc21	KCNH2 3.1 inh -80
N=c1n(CC(=O)c2ccc([N+](=O)[O-])cc2)c2ccccc2n1Cc1ccc(Cl)cc1	none
Cc1cc(Br)ccc1NC(=O)CN(C)C(=O)C1CCN(C(=O)c2ccc(Cl)cc2)CC1	none (no result: Tb PFK block)
CC1CCN(C(=O)CCCOc2ccc(Cl)cc2)CC1	none
C[C@H](CO)N1C[C@H](C)[C@@H](CN(C)Cc2ccccc2)Oc2c(NC(=O)c3ccncc3)cccc2C1=O	none
COc1ccc(C(=O)COC(=O)c2cc(=O)c3ccccc3o2)cc1	none
CC(C)NC(=O)N(C)C[C@H]1Oc2ccc(NC(=O)Nc3ccccc3)cc2C(=O)N([C@@H](C)CO)C[C@@H]1C	KCNH2 3.1 inh -145
CC(C)[C@H](NS(=O)(=O)c1ccccc1)C(=O)OCC(=O)N1N=C(c2ccc(Cl)cc2)CC1c1ccco1 (stereo partly drawn)	KCNH2 3.1 inh -74.9
CC1=C(C(=O)N2CCOCC2)C(c2cccc(C)c2)NC(=S)N1 (stereo not drawn)	none
C/C(=N\N=C\c1ccccc1F)c1nnn(-c2nonc2N)c1C	KCNH2 3.1 inh -71
COc1ccccc1Cc1nnnn1CC(=O)O	KCNH2 3.1 inh -92
FC(F)Oc1ccc(NC(=S)NNc2ccnc3cc(Cl)ccc23)cc1	KCNH2 3.1 inh -81, KCNH2 WT inh inconclusive, PTAP TSG101 blk inconclusive
CCCOc1ccccc1OCC(=O)Nc1cc(Cl)ccc1-n1cncn1	none

Source: PubChem BioAssay
